# Experimental data from ChEMBL document CHEMBL3988442, “University of Dundee, Small-Polar-MMV Screening Library” (2021).
# For some of these results: Potency and affinity values are given separately.
# Legend:
# Set-up in all cases: scale not given: direction of the effect not stated beside the values
# [1] = biological target: Protein translocase subunit SecA (Escherichia coli (strain K12)) (UniProt P10408); test: Assay to Identify E. coli SecA ATPase Inhibitors; type: functional; conditions: 30 µM
# [2] = biological target: T1, Ubiquitin-activating enzyme e1, putative (Leishmania donovani (strain BPK282A1)) (UniProt E9BSI1); test: Leishmania donovani Ubiquitin Activating Enzyme (LdE1); type: functional; conditions: 30 µM
# T1 sequence (whole entry): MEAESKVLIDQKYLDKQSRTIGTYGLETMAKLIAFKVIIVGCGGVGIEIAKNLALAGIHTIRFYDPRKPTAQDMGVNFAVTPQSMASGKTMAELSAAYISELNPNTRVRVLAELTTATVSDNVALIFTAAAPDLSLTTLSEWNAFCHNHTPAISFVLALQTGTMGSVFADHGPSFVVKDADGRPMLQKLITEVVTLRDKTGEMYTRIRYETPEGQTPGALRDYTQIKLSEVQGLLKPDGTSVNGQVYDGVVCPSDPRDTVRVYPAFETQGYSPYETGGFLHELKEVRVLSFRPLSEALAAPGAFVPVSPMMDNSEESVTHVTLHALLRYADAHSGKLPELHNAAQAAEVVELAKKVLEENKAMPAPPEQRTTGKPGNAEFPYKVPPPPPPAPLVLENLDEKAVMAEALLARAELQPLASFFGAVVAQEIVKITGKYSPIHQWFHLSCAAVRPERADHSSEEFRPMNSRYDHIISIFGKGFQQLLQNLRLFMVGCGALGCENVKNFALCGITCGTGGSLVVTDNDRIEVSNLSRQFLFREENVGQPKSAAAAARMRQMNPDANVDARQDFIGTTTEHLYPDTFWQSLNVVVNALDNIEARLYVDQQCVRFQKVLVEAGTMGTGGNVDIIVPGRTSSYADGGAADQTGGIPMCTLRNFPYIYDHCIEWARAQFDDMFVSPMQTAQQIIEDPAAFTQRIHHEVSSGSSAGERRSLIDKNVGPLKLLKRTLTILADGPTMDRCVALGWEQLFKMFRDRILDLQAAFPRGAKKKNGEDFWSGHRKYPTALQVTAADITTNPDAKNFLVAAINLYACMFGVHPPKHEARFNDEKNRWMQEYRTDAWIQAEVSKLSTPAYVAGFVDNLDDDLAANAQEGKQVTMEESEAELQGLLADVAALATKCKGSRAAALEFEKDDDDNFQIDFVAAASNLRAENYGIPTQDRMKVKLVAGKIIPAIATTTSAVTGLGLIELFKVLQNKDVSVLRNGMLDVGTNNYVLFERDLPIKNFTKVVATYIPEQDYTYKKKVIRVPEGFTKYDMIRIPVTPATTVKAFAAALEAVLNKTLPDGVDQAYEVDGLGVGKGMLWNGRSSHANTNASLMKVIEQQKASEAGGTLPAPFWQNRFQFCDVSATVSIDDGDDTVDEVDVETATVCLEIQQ
# [3] = biological target: AMP-activated protein kinase, AMPK (Homo sapiens) (UniProt P54646+O43741+P54619+Q9UGJ0+Q9Y478+Q13131+Q9UGI9); test: AMP-dependent Kinase enzyme assay. An in vitro enzyme assay that detects ADP turnover that is directly proportional to AMPK activity. This uses naive AMPK that is activated during the assay with MK-8722; type: functional; conditions: 30 µM
# [4] = biological target: Sialic acid-binding Ig-like lectin 9 (Homo sapiens) (UniProt Q9Y336); test: Hs-Siglec9 ALPHAscreen SOP 20170721; conditions: 10 µM
# [5] = test system: Trypanosoma cruzi; test: Trypanosoma cruzi phosphomannomutase and mannose-1-phosphate guanylyltransferase assay; type: functional; conditions: 10 µM
# [6] = biological target: T2, Arginase-2, mitochondrial (Homo sapiens) (UniProt P78540); test: in vitro enzyme assay to detect the production of urea directly proportional to the activity of Arginase II; type: functional; conditions: 33.3 µM; note: in the data most compounds retested in dose-response had high values
# T2 sequence (whole entry): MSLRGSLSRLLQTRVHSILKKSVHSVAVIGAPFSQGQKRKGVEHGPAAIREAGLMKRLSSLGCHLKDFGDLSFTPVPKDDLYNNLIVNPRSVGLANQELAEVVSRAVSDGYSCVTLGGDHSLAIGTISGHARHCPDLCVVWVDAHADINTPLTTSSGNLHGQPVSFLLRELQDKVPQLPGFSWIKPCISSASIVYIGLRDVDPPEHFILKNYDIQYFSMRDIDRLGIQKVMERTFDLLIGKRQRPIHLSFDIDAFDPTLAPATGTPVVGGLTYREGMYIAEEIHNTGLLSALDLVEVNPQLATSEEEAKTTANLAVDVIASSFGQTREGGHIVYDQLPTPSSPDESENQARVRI
# [7] = biological target: T3, Proteasome subunit beta (Trypanosoma cruzi) (UniProt O96673); test: Trypanosoma cruzi proteasome chymotrypsin-like activity (TcProtChymo) assay.; note: in the data most compounds retested in dose-response had high values; type: functional; conditions: 9.37 µM
# T3 sequence (whole entry): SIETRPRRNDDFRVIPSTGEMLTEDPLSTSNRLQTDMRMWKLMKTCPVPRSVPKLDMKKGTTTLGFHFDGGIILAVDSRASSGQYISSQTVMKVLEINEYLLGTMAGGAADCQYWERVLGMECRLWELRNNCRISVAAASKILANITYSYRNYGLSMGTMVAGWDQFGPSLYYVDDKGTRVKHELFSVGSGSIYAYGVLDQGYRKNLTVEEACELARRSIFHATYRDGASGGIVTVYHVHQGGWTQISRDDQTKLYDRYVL
# [8] = species: Homo sapiens; test: To identify inhibition of the IFN signalling (Jak-Stat) pathway via expression of an eGFP reporter gene under the control of an IFN-stimulated response element (ISRE) containing MxA promoter.; type: functional; conditions: 30 µM
# [9] = biological target: T4, Tyrosyl-tRNA synthetase, putative (Trypanosoma cruzi (strain CL Brener)) (UniProt Q4DSP6); test: Trypanosoma cruzi tyrosyl tRNA synthetase (TcYRS) _High Tyrosine SOP; type: functional; conditions: 30 µM; note: in the data most compounds retested in dose-response had high values
# T4 sequence (whole entry): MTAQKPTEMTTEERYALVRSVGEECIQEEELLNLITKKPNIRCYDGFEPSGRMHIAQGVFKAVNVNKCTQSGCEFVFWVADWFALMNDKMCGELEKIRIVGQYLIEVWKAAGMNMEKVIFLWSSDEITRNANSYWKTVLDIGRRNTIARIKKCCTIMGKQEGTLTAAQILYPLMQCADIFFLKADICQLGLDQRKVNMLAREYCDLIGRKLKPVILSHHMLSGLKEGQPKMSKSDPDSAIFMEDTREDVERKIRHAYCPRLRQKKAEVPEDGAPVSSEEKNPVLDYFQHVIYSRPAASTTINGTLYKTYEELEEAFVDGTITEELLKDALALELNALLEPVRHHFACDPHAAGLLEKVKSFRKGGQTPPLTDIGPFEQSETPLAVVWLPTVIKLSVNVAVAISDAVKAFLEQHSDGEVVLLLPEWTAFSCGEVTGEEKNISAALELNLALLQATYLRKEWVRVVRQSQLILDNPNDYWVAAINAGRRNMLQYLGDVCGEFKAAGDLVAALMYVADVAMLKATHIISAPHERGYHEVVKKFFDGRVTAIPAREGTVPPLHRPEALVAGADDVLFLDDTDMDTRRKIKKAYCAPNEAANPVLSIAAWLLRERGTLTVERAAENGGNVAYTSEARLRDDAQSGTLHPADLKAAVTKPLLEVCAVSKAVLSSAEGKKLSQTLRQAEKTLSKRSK
# [10] = biological target: T4, Tyrosyl-tRNA synthetase, putative (Trypanosoma cruzi (strain CL Brener)); test: Trypanosoma cruzi tyrosyl tRNA synthetase (TcYRS) SOP; type: functional; conditions: 30 µM
# [11] = biological target: Chromo domain-containing protein 1 (Saccharomyces cerevisiae (strain ATCC 204508 / S288c) (Baker's yeast)) (UniProt P32657); test: ScCHD-1 Enzyme Inhibition Assay; type: functional; conditions: 30 µM; note: in the data most compounds retested in dose-response had high values
# Sequence of Chromo domain-containing protein 1 (Saccharomyces cerevisiae (strain ATCC 204508 / S288c) (Baker's yeast)) (P32657 whole entry, the tested form may be a part): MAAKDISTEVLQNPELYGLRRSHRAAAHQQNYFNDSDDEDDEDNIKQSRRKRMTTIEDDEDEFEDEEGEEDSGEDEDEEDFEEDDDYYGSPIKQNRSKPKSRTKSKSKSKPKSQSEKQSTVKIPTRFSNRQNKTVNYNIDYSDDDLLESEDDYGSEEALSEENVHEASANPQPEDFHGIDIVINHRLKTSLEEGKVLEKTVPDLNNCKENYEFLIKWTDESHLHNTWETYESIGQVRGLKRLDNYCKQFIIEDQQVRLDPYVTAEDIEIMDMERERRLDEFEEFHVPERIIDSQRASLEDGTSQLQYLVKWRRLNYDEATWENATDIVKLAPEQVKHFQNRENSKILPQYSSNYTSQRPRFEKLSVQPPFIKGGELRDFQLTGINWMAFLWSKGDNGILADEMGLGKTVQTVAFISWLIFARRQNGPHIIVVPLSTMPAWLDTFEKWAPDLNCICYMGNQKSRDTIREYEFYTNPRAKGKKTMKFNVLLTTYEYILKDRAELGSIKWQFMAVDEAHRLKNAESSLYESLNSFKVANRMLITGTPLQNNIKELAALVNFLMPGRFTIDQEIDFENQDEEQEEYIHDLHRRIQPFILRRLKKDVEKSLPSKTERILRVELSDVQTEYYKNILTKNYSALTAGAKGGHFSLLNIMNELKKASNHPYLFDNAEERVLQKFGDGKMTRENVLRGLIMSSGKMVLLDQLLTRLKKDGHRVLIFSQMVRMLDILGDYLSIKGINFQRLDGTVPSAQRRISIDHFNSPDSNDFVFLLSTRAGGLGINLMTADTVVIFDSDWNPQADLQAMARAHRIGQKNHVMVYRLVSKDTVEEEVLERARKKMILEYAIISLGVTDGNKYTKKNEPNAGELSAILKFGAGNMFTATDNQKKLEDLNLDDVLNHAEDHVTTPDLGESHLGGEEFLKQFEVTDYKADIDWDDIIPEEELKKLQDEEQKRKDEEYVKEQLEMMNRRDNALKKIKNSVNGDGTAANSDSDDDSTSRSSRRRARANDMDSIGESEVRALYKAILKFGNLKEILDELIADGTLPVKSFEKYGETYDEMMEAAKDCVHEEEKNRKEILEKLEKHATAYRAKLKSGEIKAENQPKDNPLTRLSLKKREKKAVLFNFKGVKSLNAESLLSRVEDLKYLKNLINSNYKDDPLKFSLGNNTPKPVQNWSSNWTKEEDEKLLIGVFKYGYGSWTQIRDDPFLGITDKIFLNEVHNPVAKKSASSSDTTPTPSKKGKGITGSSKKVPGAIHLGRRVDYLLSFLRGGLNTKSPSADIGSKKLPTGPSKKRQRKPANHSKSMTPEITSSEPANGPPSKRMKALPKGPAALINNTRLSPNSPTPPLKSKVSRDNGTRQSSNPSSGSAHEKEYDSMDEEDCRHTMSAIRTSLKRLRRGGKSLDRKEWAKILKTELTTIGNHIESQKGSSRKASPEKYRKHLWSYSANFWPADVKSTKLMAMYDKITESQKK
# Sequence of Sialic acid-binding Ig-like lectin 9 (Homo sapiens) (Q9Y336 whole entry): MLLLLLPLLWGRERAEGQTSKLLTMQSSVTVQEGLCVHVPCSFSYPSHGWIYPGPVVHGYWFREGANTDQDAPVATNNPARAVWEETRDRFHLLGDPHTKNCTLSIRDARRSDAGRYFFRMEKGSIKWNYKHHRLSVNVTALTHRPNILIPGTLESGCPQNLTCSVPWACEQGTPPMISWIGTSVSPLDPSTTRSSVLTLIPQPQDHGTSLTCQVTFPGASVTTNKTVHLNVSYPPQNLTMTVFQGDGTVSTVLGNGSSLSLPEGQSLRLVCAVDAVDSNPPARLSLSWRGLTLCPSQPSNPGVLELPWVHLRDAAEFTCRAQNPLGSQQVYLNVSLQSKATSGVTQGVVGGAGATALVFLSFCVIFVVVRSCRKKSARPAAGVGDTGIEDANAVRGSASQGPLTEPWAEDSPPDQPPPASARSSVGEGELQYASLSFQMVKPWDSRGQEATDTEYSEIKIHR
# Sequence of Protein translocase subunit SecA (Escherichia coli (strain K12)) (P10408 whole entry): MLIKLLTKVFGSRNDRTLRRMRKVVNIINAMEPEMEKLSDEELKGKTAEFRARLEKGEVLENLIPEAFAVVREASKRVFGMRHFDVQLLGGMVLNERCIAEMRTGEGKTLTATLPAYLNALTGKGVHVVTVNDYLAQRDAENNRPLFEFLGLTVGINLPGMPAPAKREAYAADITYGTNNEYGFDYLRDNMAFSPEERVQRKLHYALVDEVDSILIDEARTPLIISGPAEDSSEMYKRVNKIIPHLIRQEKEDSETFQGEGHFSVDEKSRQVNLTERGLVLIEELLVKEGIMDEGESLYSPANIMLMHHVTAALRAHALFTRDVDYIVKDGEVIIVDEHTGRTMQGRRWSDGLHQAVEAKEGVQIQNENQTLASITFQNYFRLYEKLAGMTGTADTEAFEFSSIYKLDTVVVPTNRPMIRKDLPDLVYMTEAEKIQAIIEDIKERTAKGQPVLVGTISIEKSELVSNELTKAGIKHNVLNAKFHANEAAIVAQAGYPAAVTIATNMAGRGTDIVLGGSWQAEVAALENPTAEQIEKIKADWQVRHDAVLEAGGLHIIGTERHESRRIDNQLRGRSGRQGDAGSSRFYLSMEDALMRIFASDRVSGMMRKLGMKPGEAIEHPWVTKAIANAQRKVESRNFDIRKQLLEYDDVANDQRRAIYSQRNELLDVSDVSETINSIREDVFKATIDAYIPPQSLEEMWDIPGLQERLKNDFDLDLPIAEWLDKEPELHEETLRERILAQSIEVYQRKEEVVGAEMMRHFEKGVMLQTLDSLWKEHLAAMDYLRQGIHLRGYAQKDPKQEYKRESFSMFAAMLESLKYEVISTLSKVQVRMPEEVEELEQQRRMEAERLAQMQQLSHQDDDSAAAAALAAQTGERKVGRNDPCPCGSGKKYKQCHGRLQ
SMILES,Percent Effect [1] [%],Percent Effect [2] [%],Percent Effect [3] [%],Percent Effect [4] [%],Percent Effect [5] [%],Percent Effect [6] [%],Percent Effect [7] [%],Percent Effect [8] [%],Percent Effect [9] [%],Percent Effect [10] [%],Percent Effect [11] [%]
Cc1cccnc1CNc1cc(N2CCCC2CO)ncn1 (stereo not drawn),-2.07,2.6,-9.88,14.4,2.25,-3.56,8.11,11.7,2.91,9.76,-6.83
Cc1cc(N(C)Cc2noc(C)n2)n2nc(C)c(C)c2n1,-2.12,9.72,-8.49,-4.19,-1.07,3.97,15.6,9.15,4.21,10.3,-4.2
Cc1nnc(NCc2cccnc2N(C)C)c(C#N)c1C,-0.868,-5.41,-22.1,9.49,2.88,-4.25,-2.87,6.79,2.97,6.1,0.273
CN(C(=O)C1CCCCC1)[C@@H]1CCC[C@@H](N2CCOCC2)[C@@H]1O,-3.72,4.05,0.0373,6.37,1.78,-2.09,6.86,8.21,1.07,3.9,74.8
Cc1scc(C(=O)N2CCC3(CCCN(C)C3=O)C2)c1-c1ccccc1 (stereo not drawn),-0.994,0,1.8,-1.74,-3.09,1.91,7.41,-8.13,-2.65,9.76,-4.36
c1cnc(N2CCC3(CCN(Cc4ccncc4)CC3)CC2)nc1,-0.982,0,7.11,7.41,-2.25,-4.14,13.1,-0.931,1.08,5.13,13
CCc1n[nH]c(C2CN(C(=O)Cn3ccccc3=O)CCO2)n1 (stereo not drawn),0.155,16.5,-10.9,-3.88,0.718,6.67,17.1,2.18,3.12,12.7,-24.2
CS(=O)(=O)N1CCC(O)(Cn2c(C3CC3)nc3ccccc3c2=O)CC1,-6.42,1.35,8,2.72,-4.35,-0.232,5.77,11.6,-1.07,-3.9,7
